The list is not random: actives were taken first. Their share in the collection is about 3.1%.
VDR inh = vitamin D3 receptor (human) inhibition; Potency, µM, for inactives: max response, negative = inhibition, actives largely listed as inhibitors; actives 0.93% (n = 400,000); VDR-SRC2-3 peptide fluorescence polarization, 2 h; P11473; note: potency is the fitted concentration of half-maximal effect; % is set by controls: 0 for no effect and ±100 for the full control effect
Target sequence (P11473 whole entry, looked up): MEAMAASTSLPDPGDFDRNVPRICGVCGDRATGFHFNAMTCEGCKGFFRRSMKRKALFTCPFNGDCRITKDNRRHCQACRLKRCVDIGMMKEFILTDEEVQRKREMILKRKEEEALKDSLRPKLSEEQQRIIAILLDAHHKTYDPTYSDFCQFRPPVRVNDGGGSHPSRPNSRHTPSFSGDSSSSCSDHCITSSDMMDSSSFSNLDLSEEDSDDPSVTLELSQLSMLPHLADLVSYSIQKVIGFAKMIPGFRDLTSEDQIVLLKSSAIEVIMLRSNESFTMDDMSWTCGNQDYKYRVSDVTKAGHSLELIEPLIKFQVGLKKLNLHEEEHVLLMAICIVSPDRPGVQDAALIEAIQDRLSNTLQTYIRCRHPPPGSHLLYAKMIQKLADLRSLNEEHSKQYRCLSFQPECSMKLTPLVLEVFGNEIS
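Inhibition of the VDR/SRC2-3 peptide interaction is quantified by fluorescence polarization. Compounds (23 nl, pintool) incubate with the reagents for 2 hours at ambient room temperature.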
PLK1 PBD block = PLK1 (human) polo-box domain binding inhibition; P53350; Plk1 PBD binding of FITC phosphopeptide, fluorescence polarization; Potency, µM, for inactives: max response, negative = inhibition, hits mostly inhibitors; actives 2.8% (n = 360,000); AID 720504; note: potency is the fitted concentration of half-maximal effect; series mostly up to about 57 µM; % is set by controls: 0 for no effect and ±100 for the full control effect; nearly all actives have a fitted effect of over 65% in size
GLS inh = blocks human kidney-isoform glutaminase activity; GLS enzymatic activity, qHTS titration; actives 0.21% (n = 410,000); Potency, µM (doses to about 45.5 µM), inactives show at the highest dose activity change, negative = inhibition, most hits filed as inhibitors; O94925; note: potency is the fitted concentration of half-maximal effect; % is set by controls: 0 for no effect and ±100 for the full control effect
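Human kidney-isoform GLS in 45 mM KH2PO4 pH 8.2, 0.02% Tween-20, with compound, started with 1mM L-Glutamine (added stock). Glutamate oxidase/HRP/Amplex red coupled fluorescence read at start and after 30 min at RT.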
PI4K2A inh = inhibitors of human PI4K2A; purified PI4K2A, ADP-Glo luminescence, 1 h; hits give low values; activity change, negative = inhibition, % at 76.9 µM; actives 0.13% (n = 420,000); Q9BTU6; AID 1346378; in the data active = activity change below about -50%; inconclusive = mostly about -30% to -49%;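 note: -100% = wells without enzyme as full effect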
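Compounds are screened against recombinant PI4K2A using PI as substrate and ATP, the latter dispensed at 300 microM. Reactions run one hour at ambient temperature before ADP-Glo detection; full inhibition defined by wells lacking enzyme.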
KAT2A inh = GCN5L2 (KAT2A) acetyltransferase inhibition; Q92830; GCN5L2 HAT assay, ThioGlo1 CoA-SH fluorescence; Potency, µM (titrated, usually from 58.9 µM), inactives show top-dose activity change, negative = inhibition, most hits filed as inhibitors; actives 0.21% (n = 390,000); AID 504327; note: potency is the fitted concentration of half-maximal effect; % is set by controls: 0 for no effect and ±100 for the full control effect
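Preincubate 20nM GCN5L2 with compound 15 min, RT → add 50uM ThioGlo1 + 75uM H3(1-25) + 70uM acetyl-CoA → read fluorescence 0 and 20 min. Primary qHTS; fluorescent artifacts likely.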
VDR confirm = inhibits human vitamin D receptor, primary hit validation; shares compounds with VDR inh; VDR-coactivator inhibition assay, qHTS confirmation; Potency, µM, most hits filed as inhibitors; actives 89% (n = 840); note: potency is the fitted concentration of half-maximal effect
VDR FP = blocks human VDR-coactivator binding in fluorescein assay | shares compounds with VDR inh | VDR-coactivator binding, fluorescein fluorescence polarization | Potency, µM (highest dose often 57.1 µM), without a hit: at the top dose activity change, negative = inhibition, usual class: inhibitors | actives 48% (n = 840); note: potency is the fitted concentration of half-maximal effect
VDR bla reporter = inhibits human VDR in beta-lactamase reporter cells. shares compounds with VDR inh. VDR beta-lactamase reporter cells, FRET ratio; cells co-treated with VDR agonist LG190178. Potency, µM (top dose mostly 46.1 µM), for the others: at the top dose activity change, negative = inhibition, usual class: inhibitors. actives 23% (n = 840). AID 602202; note: potency is the fitted concentration of half-maximal effect; % is set by controls: 0 for no effect and ±100 for the full control effect
VDR viability = counter-screen for vitamin D receptor inhibitors: cytotoxicity. shares compounds with VDR inh. cytotoxicity counter-screen, cell viability, qHTS. Potency, µM (highest dose often 48.3 µM), for inactives: at the highest dose activity change, negative = cytotoxicity, actives largely listed as cytotoxic. actives 18% (n = 840). AID 602204;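 note: potency is the fitted concentration of half-maximal effect; plate controls were DMSO for no effect and high-concentration cycloheximide for full effect; nearly all actives have a fitted effect of over 75% in size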
An asterisk follows results filed as active; ? = inconclusive; nt = no result given; [ ] = another dose, or the depositor's remark. Unless noted, calls come from the whole dose curve; as a rule, active = well fitted curve in the direction sought with a large enough effect; inconclusive = small, poorly fitted or top-dose-only effect, or another doubt; inactive = no such curve, though single readings can be large; an effect the other way counts as inactive or inconclusive.

SMILES | VDR inh | PLK1 PBD block | GLS inh | PI4K2A inh | KAT2A inh | VDR confirm | VDR FP | VDR bla reporter | VDR viability
CCOc1cc(C(Nc2cc(C)ccn2)c2ccc3cccnc3c2O)ccc1OC (centres undefined) | 22µM* | nt | 4% | 8 | -12% | 7.1* | 3.5µM* | -5% | ?
O=C1CCCC2=C1C1O[C@](CCCCN3C(=O)c4ccccc4C3=O)(Cc3ccccc31)O2 | nt | nt | nt | nt | 1%[12.7 µM] | nt | nt | nt | nt
CC1=NN(c2ccccc2)C(=O)C1C(=O)c1ccc(Cl)cc1 (centres undefined) | -2% | -7% | 4% | -11 | -4% | nt | nt | nt | nt
COC(=O)C[C@H]1CC[C@H]2[C@H](COc3ccc(NS(=O)(=O)c4cccc(F)c4)cc3C(=O)N2C)O1 | nt | nt | nt | -2 | nt | nt | nt | nt | nt
O=C(CCc1nc(-c2ccccc2F)no1)NCCc1ccc(F)cc1 | nt | nt | nt | -3 | nt | nt | nt | nt | nt
COc1ccc(CNC(=O)[C@H](C)NC(=O)C2CC(=O)N(c3ccc4c(c3)OCO4)C2)cc1 (some centres undefined) | 5% | -4% | -4% | 5 | -3% | nt | nt | nt | nt
CCC(C)(C)n1nnnc1C(c1ccc(O)c(OC)c1)N1CCc2ccccc2C1 (centres undefined) | ? | 27µM* | 10% | 4 | 33% | 11* | 28µM* | -2% | -7%
O=C(Nc1ccccc1F)c1nc(S(=O)(=O)Cc2ccccc2F)ncc1Cl | 14µM* | nt | -1% | 2 | -9% | 2.8* | 8.9µM* | ? | 12µM*
COc1ccc(C2Nc3ccc(NC(=O)CO)cc3C(=O)N2Cc2cccc(Cl)c2)cc1COc1ccc(NC(C)=O)cc1 (centres undefined) | -8% | nt | nt | nt | nt | nt | nt | nt | nt
CCCCC(CC)CO (centres undefined) | -8% | -9% | 0% | 7 | -8% | nt | nt | nt | nt
O=c1[nH]c(/C=C\c2cccc(Cl)c2)nc(O)c1[N+](=O)[O-] | 28µM* | 0% | 1% | -5 | -11% | 13* | ? | 20% | 16%
CCCc1nnc(NC(=O)c2nc(S(=O)(=O)Cc3cccc(C)c3)ncc2Cl)s1 | 14µM* | -17% | 3% | -27 | -4% | 6* | ? | 12µM* | 16µM*
Cc1nn2c(N)c(C#N)cnc2c1-c1ccccc1 | -6% | -12% | 7% | 4 | -11% | nt | nt | nt | nt
CCOC(=O)C1=NOC(C(=O)NCc2ccccc2)(C(=O)c2ccc(OC)cc2)C1 (centres undefined) | nt | nt | nt | 0 | nt | nt | nt | nt | nt
O=C1CCN(C(=O)c2cccs2)c2ccccc21 | -12% | 0% | -3% | 3 | 0% | nt | nt | nt | nt
Cc1cc2oc(=O)cc(CSc3nc(N)cc(N)n3)c2cc1C(C)C | -1% | 0% | 14% | -1 | -8% | nt | nt | nt | nt
COc1ccc(/C=C/C(=O)c2ccc(C)c([N+](=O)[O-])c2)cc1O | 35µM* | -25% | 0% | -14 | -10% | 11* | 7.9µM* | ? | ?
Cc1ccc(C(=O)NC2(O)C(=O)c3ccccc3C2=O)cc1C | 10µM* | -22% | -6% | ? | 0% | ? | ? | 13% | -1%
Cc1c(C(=O)Nc2nc(-c3ccccn3)cs2)oc2ccccc12 | 89µM* | 12µM* | 0% | -10 | -2% | 21* | -13% | ? | ?
CC1=NN(c2ccccc2)C(=O)C1N=Nc1ccccc1 (centres undefined) | -8% | -2% | 10% | 1 | -2% | nt | nt | nt | nt
O=C(Nc1cc(S(=O)(=O)N2CCOCC2)ccc1N1CCCCC1)c1ccc(Cl)cc1 | ? | 5.3µM* | -25% | -7 | -26% | 9.5* | ? | 2% | 22%

Compound activity: PubChem, National Center for Advancing Translational Sciences (NCATS)
